Experimental data as given in PubChem BioAssay (EPA / NIEHS).
Activity calls are given as the source filed them. How the source made its calls: active means hit-call score of the fitted dose curve at least 0.9, where 1 is the maximum; inactive means score below 0.9.

Tests used:
[1] = ATG_CRE_CIS: Attagene CIS-FACTORIAL HepG2 Assay for human cAMP Responsive Element (CRE) binding protein 3 (AID 2282926); settings: HepG2 CRE cis-reporter, Attagene multiplexed mRNA; actives raise or lower the signal
Procedure, shortened: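 Assay format: transient reporter transfection of HepG2, 24 h treatment, total RNA isolation with DNase I step. Reporter abundance read by fluorescence after PCR and capillary separation; DMSO-normalised gain or loss fitting.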

[2] = ATG_CMV_CIS: Attagene CIS-FACTORIAL HepG2 Assay for human CMV (Internal Marker) (AID 2282928); settings: HepG2 CMV promoter reporter, transcription factor profiling; actives raise or lower the signal;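 further: endpoint acts as a background internal control marker rather than a target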
Procedure, shortened: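 24 h chemical treatment, HepG2 with transient multi-reporter transfection; RNA → oligo(dT) RT → PCR → 6-FAM extension → HpaI digest → CE fluorescence. Bidirectional fit, DMSO negative control.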

[3] = ATG_DR4_LXR_CIS: Attagene CIS-FACTORIAL HepG2 Assay for human Liver X Receptor (LXR), DR4 submotif (AID 2282929); settings: HepG2 Attagene DR4 cis-reporter, mRNA transcription; actives raise or lower the signal
Procedure, shortened: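 Transiently transfected HepG2 liver cells; cis-regulated reporters; 24 h dosing. RT-PCR plus CE read-out of reporter mRNA. DMSO baseline, bidirectional curve fitting.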

[4] = biological target: Aryl hydrocarbon receptor (Homo sapiens) (UniProt P35869); assay: ATG_Ahr_CIS: Attagene CIS-FACTORIAL HepG2 Assay for human Aryl Hydrocarbon Receptor (Ahr) (AID 2282930); settings: HepG2 AhR cis-factorial reporter transcription; actives raise or lower the signal
Procedure, shortened: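 HepG2 cells transiently transfected with cis-element-driven multiplexed reporter transcription units; endogenous transcription factor activity measured as reporter mRNA 24 h after dosing. RT-PCR, 6-FAM labelling, HpaI digestion, capillary electrophoresis; bidirectional fitting versus DMSO baseline.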

[5] = ATG_AP_1_CIS: Attagene CIS-FACTORIAL HepG2 Assay for human Activator Protein 1 (AP-1) (AID 2282931); settings: HepG2 Attagene cis-factorial AP-1 reporter mRNA; actives raise or lower the signal
Procedure, shortened: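 We transfected HepG2 cells transiently with a set of cis-regulated reporter transcription units, dosed them for 24 h, and quantified reporter mRNA via RT-PCR and capillary electrophoresis, scoring gain or loss of signal relative to DMSO.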

[6] = ATG_AP_2_CIS: Attagene CIS-FACTORIAL HepG2 Assay for human Activator Protein 2 (AP-2) (AID 2282932); settings: HepG2 AP-2 cis-reporter, Attagene transcription factor profiling; actives raise or lower the signal
Procedure, shortened: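 Cells (HepG2) transfected with promoter-driven reporter constructs, treated 24 h. Total RNA reverse-transcribed, reporter cDNA PCR-amplified, FAM-labelled by primer extension, digested, resolved by capillary electrophoresis. Activity fitted both directions versus DMSO.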

[7] = ATG_BRE_CIS: Attagene CIS-FACTORIAL HepG2 Assay for human Bone Morphogenetic Protein (BMP) Response Element (BRE) (AID 2282933); settings: HepG2 BMP response element reporter, Attagene transcription factor profiling; actives raise or lower the signal
Procedure, shortened: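 Transient MRTU transfection of human HepG2 liver cells; 24 h compound treatment; total RNA isolated, reverse-transcribed, PCR-amplified, 6-FAM labelled, HpaI-cut, capillary electrophoresis. DMSO = negative control/baseline, bidirectional fit.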

[8] = biological target: Retinoic acid receptor alpha (Homo sapiens) (UniProt P10276); assay: ATG_DR5_RAR_CIS: Attagene CIS-FACTORIAL HepG2 Assay for human Retinoic Acid Receptor Alpha (RARE), DR5 submotif (AID 2282934); settings: HepG2 Attagene cis-factorial RARE DR5 reporter, mRNA; actives raise or lower the signal
Procedure, shortened: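 HepG2 cells transiently transfected with multiplexed reporter units under cis (DR5 RARE) promoters, so endogenous transcription factor activity is measured. After 24 h compound exposure, reporter mRNA is quantified by RT-PCR with fluorescent labelling and capillary electrophoresis; bidirectional fitting versus DMSO.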

[9] = biological target: Transcription factor E2F1 (Homo sapiens) (UniProt Q01094); assay: ATG_E2F_CIS: Attagene CIS-FACTORIAL HepG2 Assay for human E2F Transcription Factor 1 (AID 2282935); settings: HepG2 Attagene cis-reporter, E2F reporter RNA transcripts; actives raise or lower the signal
Procedure, shortened: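 First, HepG2 cells were transfected with reporter transcription units. Next, they were dosed for 24 h. Then RNA was isolated, converted to cDNA, PCR-amplified, FAM-labeled, HpaI-digested and analyzed by capillary electrophoresis.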

[10] = ATG_E_Box_CIS: Attagene CIS-FACTORIAL HepG2 Assay for human Enhancer Box (E-box) (AID 2282936); settings: HepG2 E-box cis-reporter transcription, actives raise or lower the signal
Procedure, shortened: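 Endogenous transcription factor activity was sensed in human HepG2 liver cells through transfected cis-promoter reporter units. After 24 h of dosing, total RNA was reverse-transcribed and reporter cDNA resolved by capillary electrophoresis.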

[11] = ATG_M_61_CIS: Attagene CIS-FACTORIAL HepG2 Assay for M61 Transcription Factor (Internal Marker) (AID 2282937); settings: HepG2 Attagene CIS-FACTORIAL M61 internal marker reporter; actives raise or lower the signal
Procedure, shortened: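 Multiplexed reporter mRNA assay, HepG2 human hepatoma cells, 24 h treatment. Signal: FAM-labelled, HpaI-digested RT-PCR fragments by CE. Fit: bidirectional, baseline DMSO.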

[12] = ATG_EGR_CIS: Attagene CIS-FACTORIAL HepG2 Assay for human Early Growth Response 1 (EGR1) (AID 2282938); settings: HepG2 Attagene CIS-FACTORIAL EGR reporter mRNA; actives raise or lower the signal
Procedure, shortened: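 Multiplexed cis-reporter system in human hepatoma HepG2 cells, transiently transfected. Cells are dosed for 24 h; reporter transcripts are amplified, fluorescently tagged and sized by capillary electrophoresis, with DMSO as negative control.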

[13] = ATG_M_19_CIS: Attagene CIS-FACTORIAL HepG2 Assay for M19 Transcription Factor (Internal Marker) (AID 2282939); settings: HepG2 Attagene CIS-FACTORIAL M19 internal marker reporter; actives raise or lower the signal
Procedure, shortened: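 Transfect HepG2 with MRTU reporter library → dose chemical, 24 h → isolate total RNA, reverse-transcribe with oligo(dT) → PCR, 6-FAM label, HpaI cut (2 h, 37 C) → capillary electrophoresis. Bidirectional fit vs DMSO.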

[14] = ATG_ERE_CIS: Attagene CIS-FACTORIAL HepG2 Assay for Estrogen Response Element (ERE) (AID 2282940); settings: HepG2 ERE cis-reporter, Attagene RNA transcript; actives raise or lower the signal
Procedure, shortened: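 Transient MRTU transfection of human HepG2; cis-element promoters; 24 h dosing; total RNA → RT (oligo dT) → PCR → 6-FAM primer extension → HpaI digest → CE fluorescence. Bidirectional fit, DMSO baseline.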

[15] = ATG_Ets_CIS: Attagene CIS-FACTORIAL HepG2 Assay for human Erythroblast Transformation Specific (ETS) (AID 2282941); settings: HepG2 ETS cis-reporter transcription, actives raise or lower the signal
Procedure, shortened: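 Cis-regulated reporter mRNA induction in HepG2 (transient transfection), 24 h exposure, RT-PCR plus capillary electrophoresis detection; DMSO serves as negative control and baseline.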

[16] = biological target: Hepatocyte nuclear factor 3-beta (Homo sapiens) (UniProt Q9Y261); assay: ATG_FoxA2_CIS: Attagene CIS-FACTORIAL HepG2 Assay for human Forkhead box A2 (FOXA2) (AID 2282942); settings: HepG2 cis-reporter transcription factor activity, 24 h; actives raise or lower the signal
Procedure, shortened: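 Multiplexed cis-element reporter assay in transiently transfected HepG2. Twenty-four hours post-dosing, RNA was reverse-transcribed, amplified, FAM-labelled, HpaI-digested and separated by CE. Activity gain or loss relative to DMSO.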

[17] = ATG_FoxO_CIS: Attagene CIS-FACTORIAL HepG2 Assay for human Forkhead box O (FoxO) (AID 2282943); settings: HepG2 Attagene cis-reporter, FoxO element, mRNA; actives raise or lower the signal
Procedure, shortened: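 HepG2 cells transiently transfected with cis-promoter-driven multiple reporter transcription units; 24 h after chemical dosing, reporter mRNA quantified by RT-PCR, fluorescent primer extension, HpaI digestion and capillary electrophoresis. Bidirectional fitting versus DMSO baseline.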

[18] = ATG_GATA_CIS: Attagene CIS-FACTORIAL HepG2 Assay for human GATA Binding Protein (AID 2282944); settings: HepG2 GATA cis-element reporter, Attagene multiplex mRNA; actives raise or lower the signal
Procedure, shortened: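 Transient MRTU transfection, HepG2, 24 h compound exposure. Total RNA → oligo(dT) RT → PCR → 6-FAM primer extension → HpaI cut → CE. Bidirectional fit vs DMSO.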

[19] = ATG_GLI_CIS: Attagene CIS-FACTORIAL HepG2 Assay for human Zinc Finger Protein GLI1 (AID 2282945); settings: HepG2, Attagene cis-factorial reporter mRNA, GLI element; actives raise or lower the signal
Procedure, shortened: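 HepG2 cells transiently transfected with cis-promoter multiplexed reporter units report endogenous transcription factor activity. After 24 h chemical exposure, reporter mRNA was quantified by RT-PCR, 6-FAM labelling, HpaI digestion and capillary electrophoresis, with bidirectional fitting against DMSO.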

[20] = biological target: CCAAT/enhancer-binding protein beta (Homo sapiens) (UniProt P17676); assay: ATG_C_EBP_CIS: Attagene CIS-FACTORIAL HepG2 Assay for human CCAAT/Enhancer Binding Protein (C/EBP) beta (AID 2282927); settings: HepG2 Attagene cis-factorial transcription factor reporter; actives raise or lower the signal
Procedure, shortened: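 RT-PCR/capillary electrophoresis fluorescence of reporter mRNA, 24 h post-dose, in HepG2 cells carrying transfected cis-promoter reporter units. Bidirectional curve fitting against DMSO baseline captures gain or loss of signal.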

Measured: AC50

Sequence of Retinoic acid receptor alpha (Homo sapiens) (P10276 whole entry, looked up): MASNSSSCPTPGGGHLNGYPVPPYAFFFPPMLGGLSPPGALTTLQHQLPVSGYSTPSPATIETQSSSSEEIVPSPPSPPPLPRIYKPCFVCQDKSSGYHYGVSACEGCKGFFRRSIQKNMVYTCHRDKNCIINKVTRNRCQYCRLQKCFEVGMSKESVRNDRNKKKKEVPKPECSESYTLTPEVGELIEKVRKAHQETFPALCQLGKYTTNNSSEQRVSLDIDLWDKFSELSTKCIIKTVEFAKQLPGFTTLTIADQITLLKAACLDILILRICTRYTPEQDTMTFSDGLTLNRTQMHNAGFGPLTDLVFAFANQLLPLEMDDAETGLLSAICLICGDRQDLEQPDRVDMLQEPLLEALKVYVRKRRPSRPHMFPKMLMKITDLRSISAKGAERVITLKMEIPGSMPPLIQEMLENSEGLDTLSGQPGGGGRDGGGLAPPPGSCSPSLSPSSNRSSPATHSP
Sequence of Transcription factor E2F1 (Homo sapiens) (Q01094 whole entry, looked up): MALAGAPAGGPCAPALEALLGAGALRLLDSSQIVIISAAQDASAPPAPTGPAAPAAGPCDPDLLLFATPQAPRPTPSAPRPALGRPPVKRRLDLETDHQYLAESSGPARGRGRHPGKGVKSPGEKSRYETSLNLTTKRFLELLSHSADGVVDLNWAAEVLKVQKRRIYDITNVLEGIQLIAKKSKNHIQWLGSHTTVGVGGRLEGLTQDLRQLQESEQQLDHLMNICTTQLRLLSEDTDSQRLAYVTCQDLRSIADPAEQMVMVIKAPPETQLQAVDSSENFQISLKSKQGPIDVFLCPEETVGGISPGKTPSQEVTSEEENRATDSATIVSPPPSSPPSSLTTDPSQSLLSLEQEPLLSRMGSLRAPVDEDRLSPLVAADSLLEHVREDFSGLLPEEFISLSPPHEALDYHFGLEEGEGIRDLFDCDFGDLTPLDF
Sequence of Aryl hydrocarbon receptor (Homo sapiens) (P35869 whole entry, looked up): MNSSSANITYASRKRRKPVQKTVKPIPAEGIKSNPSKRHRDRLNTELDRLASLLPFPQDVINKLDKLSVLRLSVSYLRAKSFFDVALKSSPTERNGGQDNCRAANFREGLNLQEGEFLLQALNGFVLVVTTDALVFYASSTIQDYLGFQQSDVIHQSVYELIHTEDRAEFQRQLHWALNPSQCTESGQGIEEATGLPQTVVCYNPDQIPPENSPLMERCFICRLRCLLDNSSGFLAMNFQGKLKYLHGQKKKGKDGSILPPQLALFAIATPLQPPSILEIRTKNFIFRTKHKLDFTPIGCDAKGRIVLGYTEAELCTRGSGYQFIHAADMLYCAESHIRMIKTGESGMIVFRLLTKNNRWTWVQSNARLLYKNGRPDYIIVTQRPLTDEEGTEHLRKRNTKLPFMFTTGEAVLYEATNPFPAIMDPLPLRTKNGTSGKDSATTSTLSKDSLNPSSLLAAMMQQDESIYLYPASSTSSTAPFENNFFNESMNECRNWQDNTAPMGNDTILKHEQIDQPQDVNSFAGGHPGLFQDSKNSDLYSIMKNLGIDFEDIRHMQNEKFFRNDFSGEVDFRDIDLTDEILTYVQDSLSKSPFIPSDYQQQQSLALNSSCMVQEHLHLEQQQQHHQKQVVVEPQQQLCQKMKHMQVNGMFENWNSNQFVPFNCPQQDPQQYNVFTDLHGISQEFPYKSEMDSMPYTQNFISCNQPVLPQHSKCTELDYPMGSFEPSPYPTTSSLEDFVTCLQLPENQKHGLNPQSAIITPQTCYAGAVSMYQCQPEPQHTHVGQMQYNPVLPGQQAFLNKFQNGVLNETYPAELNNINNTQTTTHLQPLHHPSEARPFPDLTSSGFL
Sequence of Hepatocyte nuclear factor 3-beta (Homo sapiens) (Q9Y261 whole entry, looked up): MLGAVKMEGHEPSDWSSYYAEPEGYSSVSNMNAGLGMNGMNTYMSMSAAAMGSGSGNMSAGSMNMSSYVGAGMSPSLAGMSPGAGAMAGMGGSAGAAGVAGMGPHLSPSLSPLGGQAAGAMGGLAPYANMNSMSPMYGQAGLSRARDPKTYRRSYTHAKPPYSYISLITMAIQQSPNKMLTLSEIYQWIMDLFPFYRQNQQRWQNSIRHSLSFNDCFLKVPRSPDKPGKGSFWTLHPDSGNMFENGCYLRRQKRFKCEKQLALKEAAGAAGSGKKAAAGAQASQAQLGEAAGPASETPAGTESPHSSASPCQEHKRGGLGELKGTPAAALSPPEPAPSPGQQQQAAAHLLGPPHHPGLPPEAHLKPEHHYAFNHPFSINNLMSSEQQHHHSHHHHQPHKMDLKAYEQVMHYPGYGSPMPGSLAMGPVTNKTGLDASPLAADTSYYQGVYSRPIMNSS
Sequence of CCAAT/enhancer-binding protein beta (Homo sapiens) (P17676 whole entry, looked up): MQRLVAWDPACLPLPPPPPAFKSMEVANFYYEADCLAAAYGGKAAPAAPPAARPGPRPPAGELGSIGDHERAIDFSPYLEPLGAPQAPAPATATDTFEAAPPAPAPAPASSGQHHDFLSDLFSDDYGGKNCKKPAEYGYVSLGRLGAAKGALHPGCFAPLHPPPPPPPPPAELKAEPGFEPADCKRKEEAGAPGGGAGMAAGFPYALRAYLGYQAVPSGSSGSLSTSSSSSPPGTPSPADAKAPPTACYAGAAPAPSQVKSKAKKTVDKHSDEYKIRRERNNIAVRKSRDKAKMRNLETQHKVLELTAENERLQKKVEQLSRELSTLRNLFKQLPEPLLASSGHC

C1=CCCC1
inactive: [1] | [2] | [3] | [4] | [5] | [6] | [7] | [8] | [9] | [10] | [11] | [12] | [13] | [14] | [15] | [16] | [17] | [18] | [19]

C[C@]12C=CC(=O)C=C1CC[C@@H]1[C@@H]2[C@@H](O)C[C@@]2(C)[C@H]1CC[C@]2(O)C(=O)CO
inactive: [1] | [2] | [3] | [4] | [5] | [6] | [7] | [8] | [9] | [10] | [12] | [13] | [14] | [15] | [16] | [17] | [18] | [19]

O=C1OC(=O)c2cc(Oc3ccc4c(c3)C(=O)OC4=O)ccc21
inactive: [1] | [2] | [3] | [4] | [5] | [6] | [7] | [8] | [9] | [10] | [11] | [12] | [13] | [14] | [15] | [16] | [17] | [19]

CCN(CC#N)c1cccc(C)c1
inactive: [1] | [2] | [3] | [4] | [5] | [6] | [7] | [8] | [9] | [10] | [11] | [12] | [13] | [14] | [15] | [16] | [17] | [18] | [19]

CC(C)(C)C1CCCCC1=O (configuration not stated)
inactive: [1] | [2] | [3] | [4] | [5] | [6] | [7] | [8] | [9] | [10] | [11] | [12] | [13] | [14] | [15] | [16] | [17] | [18] | [19]

CC(=O)C=CC1C(C)=CCC(C)C1(C)C (configuration not stated)
inactive: [1] | [2] | [3] | [4] | [5] | [6] | [7] | [8] | [9] | [10] | [11] | [12] | [13] | [14] | [15] | [17] | [18] | [19]

CC=C1CC2C=CC1C2 (configuration not stated)
active: [3] 26.5 µM | [5] 67.1 µM
inactive: [1] | [2] | [4] | [6] | [7] | [8] | [9] | [10] | [11] | [12] | [13] | [14] | [15] | [16] | [17] | [18] | [19]

C=CC(=O)OCCC(=O)O
inactive: [1] | [20] | [3] | [5] | [7] | [8] | [9] | [10] | [11] | [12] | [13] | [14] | [15] | [16] | [17] | [18] | [19]
